In the library only some 8% were active in any assay of this set; here they are far more common.
Lassa entry: blocks Lassa virus binding or cell entry | Potency, µM (top dose mostly 49.2 µM), without a hit: top-dose activity change, negative = inhibition, hits mostly inhibitors | 4.1% of 18,000 active | Lassa virus pseudotyped entry inhibition, cell-based qHTS
Marburg entry: blocks Marburg virus binding or cell entry | Marburg virus pseudotype entry/binding inhibition, cell-based | Potency, µM (highest dose often 49.2 µM), for inactives: top-dose activity change, negative = inhibition, hits mostly inhibitors | 6.5% of 18,000 active | AID 720532
Numbers without * were called inactive; ? = inconclusive; nt = no result given; ! = not active in a repeat; [ ] = remark or other dose. The call rests on the fitted dose curve; tested in HEK293 cells. On the % scale 0 is the no-effect control and ±100 the full control effect; potency means the concentration at half of the fitted maximal effect.

SMILES	Lassa entry	Marburg entry
CC(C)=CCN1CC[C@]2(C)c3cc(O)ccc3C[C@H]1[C@H]2C	-29%[107 µM]	?
CN1CCN([C@@H]2C[S+](=O)([O-])N[C@@H]2COCc2ccccc2)CC1	4%	24%
COC(=O)CC=C[C@@H](C)[C@@H](C=NOC[C@@H](O)[C@H]1O[C@@H]2OC(C)(C)O[C@H]2[C@@H]1O)OC	47%[8.59 µM]	22%[8.59 µM]
COc1ccc(CN2CCOc3ccc(CN4CCC(Oc5cccnc5)CC4)cc3C2)c(F)c1	-8%	11µM*
CC(CCN1CCCc2nc(C)c(C)cc21)=NO[C@H](C)CN1CCCc2nc(C)c(C)cc21	-17%[8.59 µM]	-41%[8.59 µM]
CC1(S(=O)(=O)O)CC(=O)c2ccccc2C1=O (configuration not stated)	25µM*	14µM*
O=C(CCC1CCN(Cc2ccccc2)CC1)c1ccc2c(c1)NCCCC2	?	14µM*
C=CC[C@@H]1C=C[C@@H](Oc2ccc(OC)cc2)[C@H](CO)O1	-7%[8.59 µM]	-15%[8.59 µM]
C=CCP1(=O)O[C@H](C=C)C[C@H](C=C)O1 (some centres not stated)	4%	38%
C[C@@H]1[C@@H](c2ccccc2)Oc2c(Cl)cccc2S(=O)(=O)N1C	3%	18%
CC(=O)OC1CC2C(C)(C)C=CC(=O)[C@@]2(C)C2CC[C@@]3(C)C(c4ccoc4)OC(=O)C4OC43[C@]12C (some centres not stated)	18%	8%
CCC[C@H]1CN(c2ccccc2)C(=O)[C@H]1CC(=O)Nc1ccc(OC)cc1	11%	4%
COc1ccc2[nH]c(-c3cccc(F)c3)cc(=O)c2c1	-11%	?
C#CCCCON=C1C[C@@H](O)[C@H](O)[C@H]2[C@@H]3C(=O)N(Cc4ccc5c(c4)OCO5)C(=O)[C@@H]3CC[C@@H]12	-10%[8.59 µM]	-7%[8.59 µM]
COCOCCn1cc(CN2CCS(=O)(=O)N(Cc3ccc(-c4ccc(F)cc4)cc3)C(C)C2=O)nn1 (configuration not stated)	-17%	24%
CC(=O)OC1CC(OC(C)=O)[C@]2(C)C(CC(OC(C)=O)[C@]3(C)C2CC[C@@]2(C)C(c4ccoc4)C[C@H]4O[C@]432)C1(C)C (some centres not stated)	-2%	-22%
COC1=CC23CCCN2CCc2cc4c(cc2C3C1O)OCO4 (configuration not stated)	-5%	3%
CC/C(=C(/CC)c1ccc(OP(=O)(O)O)cc1)c1ccc(OP(=O)(O)O)cc1	-14%	8%
C#C[C@]1(O)CC[C@H]2[C@@H]3CCC4=CC(=O)CCC4=C3C=C[C@@]21CC	?	7%
CC(CCN1CCCCc2nc(C)c(C)cc21)=NO[C@H](C)c1cn([C@H](CO)Cc2ccccc2)nn1	9%[8.59 µM]	?
Cc1ccc(NC2=CC(=O)c3sc(C)nc3C2=O)cc1	3.5µM*	4µM*
COC(=O)c1c(C(=O)OC)c2c3cc(OC)c(OC)cc3cc([Si](C)(C)C)n2c1C(=O)OC	-30%[8.59 µM]	24%[8.59 µM]
Cc1ccc2c(-c3ccnc(Nc4cccc(C(F)(F)F)c4)n3)c(-c3ccccc3)nn2n1	nt	4µM*
COc1ccc2cc(CCC(C)=O)ccc2c1	50%[17.8 µM]	54%[17.8 µM]
CC=C(C)[C@H](O)C[Si](C)(C)c1ccccc1	-27%[8.59 µM]	-3%[8.59 µM]
SMILES	Lassa entry	Marburg entry
CC=Cc1cc2ccccc2c2c(C(=O)OC)c(C(=O)OC)c(C(=O)OC)n12	-2%[8.59 µM]	?
Cc1ccc(-c2cc(=O)c3cc(C)ccc3[nH]2)cc1	?	25µM*
CC(=O)Nc1ccc(NC(=S)NC(=O)c2ccc(C(C)(C)C)cc2)cc1	32µM*	7.1µM*
O=C1CCCC=C1C(O)COCc1ccccc1 (configuration not stated)	-25%[8.59 µM]	3%[8.59 µM]
O=C1CCCC=C1C(CCc1ccccc1)OC(=O)c1ccc(Br)cc1 (configuration not stated)	9%[8.59 µM]	22%[8.59 µM]
O=C(OC[C@H]1O[C@@H](OC(=O)c2cc(O)c(O)c(OC(=O)c3cc(O)c(O)c(O)c3)c2)[C@H](OC(=O)c2cc(O)c(O)c(OC(=O)c3cc(O)c(O)c(O)c3)c2)[C@@H](OC(=O)c2cc(O)c(O)c(OC(=O)c3cc(O)c(O)c(O)c3)c2)[C@@H]1OC(=O)c1cc(O)c(O)c(OC(=O)c2cc(O)c(O)c(O)c2)c1)c1cc(O)c(O)c(OC(=O)c2cc(O)c(O)c(O)c2)c1	10µM*	0.35µM*
Cc1ccc(S(=O)(=O)N2CCC(=O)N([C@H](COCc3cccc(C(F)(F)F)c3)C(C)C)CC2)cc1	-3%	?
CCCCCCCCNS(=O)(=O)CCNCc1ccccc1	32%	21%
CC(C)CC1C(=O)N2CCCC2C2(O)O[C@@](NC(=O)C3C=C4c5cccc6[nH]c(Br)c(c56)CC4N(C)C3)(C(C)C)C(=O)N12 (some centres not stated)	?	10µM*
COc1ccc2c(c1)c(C1=C(c3c[nH]c4ccccc34)C(=O)NC1=O)cn2CCCN(C)C	?	7.1µM*
CCCC(=O)O[C@]1(C(=O)COC(=O)CC)[C@@H](C)C[C@H]2[C@@H]3CCC4=CC(=O)C=C[C@]4(C)[C@@]3(F)[C@@H](O)C[C@@]21C	?	11µM*
COc1cc2c(N3CCN(C(=O)Nc4ccc(OC(C)C)cc4)CC3)ncnc2cc1OCCCN1CCCCC1	?	8.9µM*
NCCC[C@H](N)C(=O)O	-6%	4%

Screens (PubChem BioAssay)
